This note sets out measurements from the OligoGym collection.
Note: reference of the scale not given here.

The first experiment has as its target WFDC12. Kind of experiment: pooled miR-30 sensor sort-seq; sequence = guide strand. The conditions noted are these: shRNA.
For the sequence AAGAACGAGAGACACCATGAGG, the sensor-assay potency score (higher = more potent) is -1.13. On to TTGTCAGCTGGGCAAACCCCTG, for which the sensor-assay potency score (higher = more potent) was -1.97.

For the sequence TTCACAGGAATCACACACTTGA, the sensor-assay potency score (higher = more potent) was -0.211. Still for that read-out and setting: to AACTCCTTCCACAGCCACCAGG belongs -1.44; to TCCTCCTTCTTCCAGTTCCTTC, -1.8; to AACAACACTTCCTTTCCCCCAG, -0.813. The sequence ATGGCCTTGACACATCTTCATC gave a sensor-assay potency score (higher = more potent) of -1.78. Take TGGTCTGTGTGACACTGGGGAG: the sensor-assay potency score (higher = more potent) was -1.92. Turning to TTGACACATCTTCATCCTTGTT, the sensor-assay potency score (higher = more potent) is -1.2. As for TTTAACTCCTTCCACAGCCACC, the sensor-assay potency score (higher = more potent) was -1.29. In turn, TGCAGGTAACAACACTTCCTTT showed a sensor-assay potency score (higher = more potent) of -1.24.

In a further experiment the target is WFDC5. The experiment is described as above. Conditions: shRNA.
In the case of TGTCTTCCACGCACTGGTCAGG, the sensor-assay potency score (higher = more potent) was -1.15. With TTCCTGGTCAAGGGACACTGGC, the sensor-assay potency score (higher = more potent) is -1.55. As for TTTTGGTGGAGGAAGCAGCATG, the sensor-assay potency score (higher = more potent) was -0.976. As to TCTTCCTGCCAAAGACAGCAGG, the sensor-assay potency score (higher = more potent) is -1.27. The sequence TGTAGCAGCACTTCCTGGTCAA displayed a sensor-assay potency score (higher = more potent) of 0.234. The sequence TCTGAGTCCTTGTGACACAGGT registered a sensor-assay potency score (higher = more potent) of -0.214. The same measure, in the same setting: to AGTCCTTGTGACACAGGTGGTT belongs -1.67.

TTTTTGCCCGAGCAGTCTGAGT: the sensor-assay potency score (higher = more potent) was -1.7. For the sequence TGGCTGTCTTCCACGCACTGGT, the sensor-assay potency score (higher = more potent) is -0.871. Regarding TCAAGGGACACTGGCTGTCTTC, the sensor-assay potency score (higher = more potent) was -1.2. Same read-out and setting: to TCTGTAGCAGCACTTCCTGGTC belongs -0.738; to TGACACAGGTGGTTCATGGGGC, 0.531.
